According to PubChem BioAssay (NCI):
Compounds without any hit were thinned out: in the full panel of roughly 79,000, 15% have a hit. The source made the active and inactive calls. No stated cut-off is given here; in the data, active means growth inhibition above about 70%; inactive means the rest.

Experiment: NCI Yeast Anticancer Drug Screen. Data for the mgt1 strain (AID 153)
Conditions: S. cerevisiae mgt1 mutant growth inhibition, active compounds read high
Procedure: Growth inhibition of yeast strains with defined genetic alterations is measured as a screen for potential anti-cancer activity. Selected strains with alterations in DNA damage repair or cell cycle control were exposed to compounds and growth inhibition was measured relative to vehicle treated controls. The strain used in this assay is mgt1

Measured: growth inhibition

Cc1cc2c3ccccc3c3ccccc3c2nn1
inactive: at 1.2 µM -4% | at 3.7 µM -6% | at 11.0 µM -5% | at 33.0 µM -4% | at 100.0 µM -6%

Cc1cc2cc3cc(C)c(N)cc3nc2cc1N
inactive: at 1.2 µM -61% | at 3.7 µM -60% | at 11.0 µM -28% | at 33.0 µM 68%
active: at 100.0 µM 94%

CC(C)C(C)/C=C\C(C)C1CCC2C3=CC=C4CC(O)CCC4(C)C3CCC21C (stereo not given)
inactive: at 1.2 µM 0% | at 3.7 µM 3% | at 11.0 µM -1% | at 33.0 µM -9% | at 100.0 µM -4%

O=C1OC(OC/C(Br)=C(\Br)COC2OC(=O)C(Cl)=C2Cl)C(Cl)=C1Cl (stereo not given)
inactive: at 1.2 µM -5% | at 3.7 µM -1% | at 11.0 µM 2% | at 33.0 µM 3% | at 100.0 µM 9%

O=C(NCCCl)Sc1ccc(Cl)cc1
active: at 100.0 µM 71%
inactive: at 1.2 µM 1% | at 3.7 µM -2% | at 11.0 µM -2% | at 33.0 µM 30%

Cc1ccc(CC2(OCCN(C)C)CCC(C(C)(C)C)CC2)cc1 (stereo not given)
active: at 33.0 µM 84% | at 100.0 µM 99%
inactive: at 1.2 µM 14% | at 3.7 µM 12% | at 11.0 µM 21%

Cc1c(C(C)C)cc(OCCO)cc1C(C)C
inactive: at 1.2 µM -4% | at 3.7 µM -11% | at 11.0 µM -9% | at 33.0 µM -12% | at 100.0 µM 7%

CN(C)CCOC1(Cc2ccc(F)cc2)CCC(C(C)(C)C)CC1 (stereo not given)
active: at 100.0 µM 98%
inactive: at 1.2 µM 18% | at 3.7 µM 8% | at 11.0 µM 20% | at 33.0 µM 53%
